Test results reported in the supplement of paper PMC3334620.
In all, about 33,000 sequences were measured (“E-score (-0.5 to 0.5)”: median about -0.04, highest 2% from about 0.36 on). The entries come from a sample that favours the highest values as a whole.

biological target: T1, Hmlalpha2 (UniProt P0CY09); assay: PBM E-score (8-mer binding enrichment) (E-score (-0.5 to 0.5)); higher = stronger / more preferred TF binding; conditions: protein concentration: 200 nM; construct: GST-full length
T1 sequence: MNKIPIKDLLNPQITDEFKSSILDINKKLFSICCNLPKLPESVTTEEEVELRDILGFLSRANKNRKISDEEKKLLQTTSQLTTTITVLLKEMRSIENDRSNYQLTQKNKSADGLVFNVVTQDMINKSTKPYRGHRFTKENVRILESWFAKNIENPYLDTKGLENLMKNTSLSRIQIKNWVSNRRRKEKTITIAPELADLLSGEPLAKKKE
Summary of the method: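 GST-tagged yeast TFs (full-length or DNA-binding domain) were made by PURExpress in vitro transcription/translation and applied at about 100-200 nM to universal all-10-mer Agilent arrays. The arrays were made double-stranded by primer extension, on fresh or once-stripped slides. Bound protein was detected with fluorescent anti-GST, and scans were normalised with masliner. Each ungapped eight-base word, pooled with its reverse complement, received an E-score (modified Wilcoxon-Mann-Whitney statistic) from the Universal PBM Analysis Suite.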

Sequence	PBM E-score
TAAGTCGA	-0.0631
CTGTTGAA	0.259
ACTTTGGA	0.136
AAAGAATC	-0.124
AGACATAA	0.143
ATTTTACG	0.31
AGCGTTAA	0.0425
AGGTTCTG	-0.0953
GTCTTGTA	0.306
GTGTGTTA	0.435
CGTAGCAG	-0.129
CCACATGG	-0.0738
ATGTTGAG	0.33
CAATGTAA	0.435
CGTGTATA	0.452
CTGTAATC	0.243
CCAACCCG	-0.242
AAATATTA	0.317
CATGTCAC	0.245
GCGTAAAA	0.4
CCCGTGGA	-0.176
CGTGCCTC	-0.119
CCTACACC	-0.00672
AAACCTTT	-0.111

Sequence	PBM E-score
CACATGAG	0.0365
ACATGCGT	0.399
AATGTAGA	0.301
TAATTAGA	0.167
GGGGAGTA	-0.225
CACACGTA	0.271
CCGTAAAG	0.0757
CATGTAGC	0.344
AAACGATG	0.0541
ACAGCAGC	0.0712
GATAAACA	0.212
CGAGGCAA	0.126
AGATGTTC	0.0875
ACACGACC	0.396
CCGTGTTA	0.44
CACGTAAC	0.196
AAGTGTAG	0.0742
CCGTGTCA	0.351
ACATGGTA	0.397
CGTAATAA	0.378
CCCCATTC	-0.266
CCTAGCGC	-0.102
CTTGTACA	0.403
TCATGTCA	0.359

Sequence	PBM E-score
ATGTTATA	0.418
GAGAATAC	0.242
ACACATCA	0.183
CTCCTATC	-0.139
TATACATA	0.445
AACGCGTG	0.336
ACGCCCGG	-0.193
GGGTAACA	0.17
AAATTCCT	-0.135
CCGCCAAA	-0.105
CATGTCGA	0.386
CTCCCATC	-0.242
CAACGGAG	-0.12
GGCCGACA	-0.247
ACACGGGG	0.3
ATACTATC	0.0717
CTTCAAAC	-0.0259
GCGCGTTA	0.372
CTACGTAA	0.318
CTTATACA	0.252
AAGGTGGT	-0.0621
TTCTTCAA	0.0864
ACATACAG	0.336
GGTCCGGA	-0.0474

Sequence	PBM E-score
GTCGACCA	-0.0364
CGGCGGCC	-0.188
AAGTTGCA	0.109
TCAACACA	0.43
ATACACCA	0.215
GGGGCCTA	-0.31
GCGTATAA	0.337
AAGTTATG	0.256
ATGAAACC	0.0645
ACGACCCA	-0.0906
AACACGCC	0.359
GTACACCA	0.089
GGGTGTTA	0.195
ATGTGTGG	0.0473
CTACACCC	0.0904
AGCACTGC	-0.17
CAATACAC	0.431
AATACTCA	0.18
CTTTCATA	0.162
GGCTTATA	-0.0133
CAATTACA	0.445
CACATGTG	0.163
